Only a selection was taken, and hits are over-represented in it overall.
PRC2 inh – blocks human EZH2/PRC2 H3K27 methylation. 57,000 tested, 0.35% active. inhibition, % at 12.5 µM. DELFIA TRF, 1 h. Q15910;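 active = mean inhibition of replicates at least 50% and every single replicate also reaching 50%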;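 also: dimethyl H3K27 on biotinylated H3 21-44 peptide detected by antibody; plate controls were median neutral control wells for no effect and median positive control wells for full effect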
Target sequence (Q15910 whole entry, looked up): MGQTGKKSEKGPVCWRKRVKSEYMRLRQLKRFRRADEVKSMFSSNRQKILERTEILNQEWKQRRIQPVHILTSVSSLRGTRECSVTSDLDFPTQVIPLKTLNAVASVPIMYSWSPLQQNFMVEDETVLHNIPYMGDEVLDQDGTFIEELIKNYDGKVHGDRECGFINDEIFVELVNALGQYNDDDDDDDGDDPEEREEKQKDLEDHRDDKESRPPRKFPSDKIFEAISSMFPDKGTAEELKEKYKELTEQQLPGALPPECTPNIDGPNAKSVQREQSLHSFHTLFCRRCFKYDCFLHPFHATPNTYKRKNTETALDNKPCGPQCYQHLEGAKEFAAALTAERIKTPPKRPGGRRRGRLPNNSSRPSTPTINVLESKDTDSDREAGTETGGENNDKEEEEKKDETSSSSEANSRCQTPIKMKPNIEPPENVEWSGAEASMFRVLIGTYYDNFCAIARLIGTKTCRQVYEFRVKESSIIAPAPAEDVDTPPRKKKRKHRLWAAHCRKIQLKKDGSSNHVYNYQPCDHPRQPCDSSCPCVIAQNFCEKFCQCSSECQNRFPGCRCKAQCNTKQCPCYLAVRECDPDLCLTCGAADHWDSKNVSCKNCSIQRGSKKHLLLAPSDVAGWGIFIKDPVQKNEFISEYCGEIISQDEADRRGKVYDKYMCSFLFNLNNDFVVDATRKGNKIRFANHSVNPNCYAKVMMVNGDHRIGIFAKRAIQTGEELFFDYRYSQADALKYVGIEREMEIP
* hit, by the source's call.

SMILES	PRC2 inh
COc1ccc(OCc2nc3ccccc3n2Cc2ccccc2F)cc1	58.2*
O=C(CCc1ccc(O)cc1)c1c(O)c([C@@H]2O[C@H](CO)[C@@H](O)[C@H](O)[C@H]2O)c(O)c([C@@H]2O[C@H](CO)[C@@H](O)[C@H](O)[C@H]2O)c1O	11.0
Cc1ccc(C)c(NC(=O)CSc2cc(C)c3ccccc3n2)c1	20.5
Cc1ccc(/C=N/NC(=O)CCCCCC(=O)NO)o1	12.7
COc1cc(NC(=O)C(C)Oc2ccc(Cl)cc2Cl)c(C(=O)O)cc1OC (stereo not drawn)	-8.9
CC(C)=CCN[C@H](CO)c1ccccc1	2.4
COc1cc(O[C@@H]2O[C@H](CO)[C@@H](O)[C@H](O)[C@H]2O)c2c(=O)cc(-c3ccccc3)oc2c1OC	-9.4
O=C(NO)c1ccc(C(=O)N/N=C/c2cc(Br)cc([N+](=O)[O-])c2O)cc1	1.7
O=C(c1ccc(Cl)cc1)c1ccc(CSc2nnc(-c3ccccc3)o2)o1	41.5
CCN(CC)c1ccc(/C=N/NC(=O)c2ccc(C(=O)NO)cc2)c(O)c1	-1.3
O=C(NO)c1cccc(C(=O)N/N=C/c2cc(Br)ccc2O)c1	8.4
N#Cc1c(NC(=O)Cn2cnc3scc(-c4ccccc4)c3c2=O)sc2c1CCC2	-8.2
C[C@H]1CN([C@@H](C)CO)C(=O)c2cc(NS(=O)(=O)c3cccs3)ccc2O[C@@H]1CN(C)Cc1ccccc1	3.0
Cc1cc(-c2ccccc2)nc(SCC(=O)Nc2sc3c(c2C#N)CCCC3)n1	-1.9
C/C=C/[C@H](CC(=O)N(CCO)Cc1ccccc1)[Si](C)(C)c1ccc(OC)cc1	57.6*
CN(C(=S)SCc1ccccc1)c1ccccc1	66.5*
CC(C)=CCN(CC#Cc1ccccc1)[C@H](CO)c1ccccc1	66.3*
CCC(=O)N1CCN(c2ccc(Cl)cc2NC(=O)COc2ccc(Br)cc2)CC1	8.6
C=CCOc1ccccc1/C=N/NC(=O)CCCCC(=O)NO	14.1
O=C(NO)c1ccc(C(=O)N/N=C/c2ccc(O)cc2)cc1	3.8
O=C(CCCCC(=O)N/N=C/c1cccc(Oc2ccccc2)c1)NO	6.2
O=S(=O)(N[C@@H]1CCN(Cc2ccc(OCCO)cc2)C1)c1cc(C(F)(F)F)ccc1Cl	-11.8
COC(=O)[C@]1(C)CCC[C@@]2(C)[C@H]1CC=C(C)[C@@H]2CCc1ccoc1	6.0
O=S(=O)(Nc1ccc(O)c(Sc2nc3ccccc3s2)c1)c1ccccc1	1.7
CC1Cc2ccc3c(c2C(O)C1)C(=O)c1cccc(O)c1C3O (stereo not drawn)	-6.3
SMILES	PRC2 inh
CC(=O)CCC1C2C(O)C(C(C)C)C(OC(=O)/C=C/c3ccccc3)CC12C (stereo not drawn)	-25.7
O=C(Nc1cccc2ccccc12)OCCn1ncc2ccccc2c1=O	-7.1
CCCCCCCC/C=C/CCCCCCCC(=O)NCCO	-16.3
COC(=O)[C@@H](O)[C@H]1[C@@]2(C)C[C@]3(O)C4[C@@H](O[C@]56CC(=O)O[C@@H](c7ccoc7)[C@@]5(C)CCC([C@]46O)[C@]13C)[C@H]2O (stereo partly drawn)	100.3*
COc1c(OC)c(O)c2c(=O)c(O)c(-c3ccccc3)oc2c1OC	-30.3
O=[N+]([O-])c1ccccc1OCCCCSc1ncccn1	5.3
CN(C)CCCNC(=O)[C@@]1(c2ccc([N+](=O)[O-])cc2)CC(=O)N(CC23CC4CC(CC(C4)C2)C3)[C@@H]1c1ccc(CO)cc1	-22.0
Cn1c(=O)c2c(nc(NCC(O)c3ccccc3)n2Cc2ccc(F)cc2)n(C)c1=O (stereo not drawn)	-14.0
O=C(CSc1nc2ccccc2s1)Nc1ccc(Cl)cc1	41.3
O=C(NO)c1ccc(C(=O)N/N=C/c2cccc(O)c2O)cc1	75.6*
CC1(C)CC[C@]2(C(=O)O[C@@H]3O[C@H](CO)[C@@H](O)[C@H](O)[C@H]3O)CC[C@]3(C)C(=CCC4[C@@]5(C)C[C@@H](O)[C@H](O)C(C)(C)C5CC[C@]43C)C2[C@@H]1O (stereo partly drawn)	67.7*
O=C(CSc1n[nH]c(-c2ccccc2)n1)Nc1sc2c(c1C(=O)Nc1ccccc1)CCCC2	16.8
CCN(CC(=O)Nc1ccccc1C)S(=O)(=O)c1ccc(Br)cc1	-0.9
Cc1ccccc1-n1c(SCC(N)=O)nc2ccccc2c1=O	-5.4
COc1ccc(NC(=O)CSc2nnc3sc4ccccc4n23)cc1	15.5
Cc1nn(Cc2ccccc2Cl)c(C)c1NC(=O)C1CC(c2ccc(Cl)cc2)=NO1 (stereo not drawn)	1.1
COc1ccc(Cl)cc1N1CCN(CCCNC(=S)Nc2ccc(Cl)cc2C)CC1	1.9
Cc1ccc(CN2C(=O)C(O)(CC(=O)c3cccc(N)c3)c3cc(Cl)ccc32)cc1 (stereo not drawn)	-13.5
COC(=O)CCCCCCC(=O)N/N=C/CCC1CCCCC1	9.4
O=S(=O)(NCCCCCCc1ccccc1)c1cccc2c(Cl)cccc12	55.5*
O=c1cc(-c2ccc(O)c(O)c2)oc2c(C3O[C@H](CO)[C@H](O)[C@H](O)[C@H]3O)c(O)cc(O)c12 (stereo partly drawn)	81.4*
Cc1cc(Oc2ccccc2)nc(SCCOc2ccccc2)n1	51.9*
COc1cc(Br)cc(/C=N/NC(=O)c2ccccc2O)c1O	4.9
CC(O)c1cc(-c2ccc(Cl)cc2Cl)no1 (stereo not drawn)	-22.1
COC(=O)c1ccccc1NC(=O)COc1ccc(C(C)C)cc1Br	46.4
SMILES	PRC2 inh
COc1ccccc1NC(=O)CSc1nnc(-c2ccc(Br)cc2)n1C	-17.5
CC(=O)N(Cc1ccc(C(C)C)cc1)c1ccc2oc(-c3ccccc3)nc2c1	58.0*
CCc1ccnc(NC(=O)CC2(CC(=O)O)CCCCC2)c1	1.1
CCc1ccc(C(Nc2cc(C)ccn2)c2ccc3cccnc3c2O)cc1 (stereo not drawn)	-24.8
O=C(CCCCCC(=O)N/N=C/c1cc(O)ccc1O)NO	0.1
COc1ccc(NC(=O)NCc2cc(C)n(C)n2)cc1OC	0.0
COc1ccc(/C=N/NC(=O)c2ccccc2O)cc1Br	-7.7
Oc1ccc([C@@H]2Oc3cc(O)cc(O)c3C[C@@H]2O)cc1	89.3*
CO[C@@H](CN(C)S(=O)(=O)c1ccc(C)cc1)[C@@H](C)CN(Cc1ccccc1Cl)[C@H](C)CO	51.1*
COc1cccc2cc(C(=O)N3CCN(CCN4C(=O)c5cccc6cccc(c56)C4=O)CC3)c(=O)oc12	-0.8
Cc1cc(Oc2ccccc2)nc(SCC(=O)Nc2ccc(Cl)cc2Cl)n1	19.3
CCn1c(SCC(=O)Nc2ccc(C(N)=O)cc2)nnc1-c1ccc(F)cc1	-0.9
CS(=O)(=O)N(CC(=O)Nc1ccc(C(F)(F)F)cc1)c1ccc(Oc2ccccc2)cc1	5.3
CC1(C)CC[C@]2(C(=O)O)CC[C@]3(C)C(=CCC4[C@@]5(C)CC[C@H](O[C@@H]6OC[C@H](O)[C@H](O)[C@H]6O)[C@@](C)(CO)C5CC[C@]43C)C2C1 (stereo partly drawn)	-12.0
Cc1cc(C(F)(F)F)nc(SCc2cccc(C(=O)O)c2)n1	-6.8
COc1ccc(NC(=O)CSC2CC(=O)N(c3ccccc3)C2=O)cc1Cl (stereo not drawn)	-7.8

Screens: PubChem BioAssay, Broad Institute
